WRN inhibitor: inhibitors of human WRN helicase | Q14191 | WRN helicase unwinding, fluorescent forked duplex, kinetic | Potency, µM (doses to about 114 µM), most hits filed as inhibitors | hit rate 0.46% among 360,000 | AID 651768; note: nearly all actives have a fitted effect of over 55% in size
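Kinetic red-fluorescence monitoring (525/598 nm) tracks WRN helicase activity after 100 nM fluorophore-quencher forked duplex and 2 mM ATP are added to 20 nM enzyme pretreated 15 min at room temperature with compound.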
Pol kappa inh: blocks human DNA polymerase kappa activity; purified Pol kappa, fluorescent DNA synthesis assay, 10 min; Potency, µM (titrated, usually from 107 µM), usual class: inhibitors; hit rate 0.53% among 400,000; AID 588579
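Kinetic fluorescence screen: compound preincubated 15 min RT with 10 nM enzyme; 50 nM substrate (final) initiates; reads at 0/10 min.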
Pol beta inh-1: DNA polymerase beta (human) inhibition; P06746; Pol beta primer extension/strand displacement, fluorescence kinetic; Potency, µM (top dose mostly 114 µM), actives largely listed as inhibitors; hit rate 1.3% among 340,000
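Values derive from four-parameter Hill fits of normalized kinetic data: reads at 0 and 10 min following addition of 50 nM substrate to 10 nM Pol beta preincubated 15 min with compound.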
POLH inh: inhibitors of human DNA polymerase eta; AID 588591; Q9Y253; hit rate 1.2% among 390,000; Potency, µM (top dose mostly 114 µM), hits mostly inhibitors; recombinant Pol eta, fluorescent DNA replication assay
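Pol eta at 10 nM preincubated with compounds 15 min at room temperature; reaction started with fluorescent substrate (50 nM final) and read kinetically at 0 and 10 min.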
FEN1 inhibitor: blocks human flap endonuclease 1; P39748; Recombinant FEN1 flap cleavage, fluorescence, 15 min; Potency, µM (doses to about 114 µM), most hits filed as inhibitors; hit rate 0.35% among 390,000; note: nearly all actives have a fitted effect of over 65% in size
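Recombinant FEN1 (10 nM) was preincubated with pin-transferred compounds for 15 min at room temperature, then flap DNA substrate (50 nM final) was added. Plates were read at 0 and 15 min, and normalized concentration–response data were fitted to a four-parameter Hill equation.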
Pol iota inh: DNA polymerase iota (human) inhibition; Pol iota fluorescent replication assay, 10 min; Potency, µM (series often up to 115 µM), hits mostly inhibitors; hit rate 1% among 390,000
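Pol iota at 10 nM preincubated 15 min with compounds at room temperature; reaction started with fluorescent substrate, 50 nM final. Fluorescence read kinetically at 0 and 10 min; buffer-only wells as negative control.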
Pol beta inh-2: Inhibitors of human DNA polymerase beta, hit validation. shares compounds with Pol beta inh-1. Pol beta primer extension/strand displacement, fluorescence kinetic. Potency, µM, hits mostly inhibitors. hit rate 87% among 250. AID 540280; calls by dose curve
Klenow counter: counter-screen for DNA polymerase beta inhibitors: Klenow fragment inhibition; 250 tested, under 10 active; activity change, negative = inhibition, % at 57.1 µM; Klenow exo- polymerase counter-screen, fluorescent DNA substrate; shares compounds with Pol beta inh-1
HIV RT counter: counter-screen for DNA polymerase beta inhibitors: HIV-1 RT inhibition | shares compounds with Pol beta inh-1 | HIV-1 RT polymerase activity, counter-screen | activity % (negative = inhibition, positive = activation), % at 57.1 µM | 250 tested, under 10 active
POLB inh gel: DNA polymerase beta inhibition, radiolabeled validation; shares compounds with Pol beta inh-1; radiolabeled primer extension gel assay, phosphorimager; inhibition, % at 10 µM; hit rate 91% among 110; AID 540325;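 active = inhibition at 10 µM of 30% or more; inconclusive = no clear call, values can overlap the other calls; inactive = inhibition at 10 µM under 30%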
Pol iota confirm: Human Pol iota inhibitor confirmatory assay. Pol iota primer extension, TAMRA/BHQ fluorescence. shares compounds with Pol kappa inh. Potency, µM, hits mostly inhibitors. hit rate 77% among 1,500
Large screens that a line does not name were inactive (follow-up assays come after a bar, where shown). This is a sample that favours compounds with a hit; in the whole collection about 2.4% have one here. Unless noted, calls come from the whole dose curve; as a rule, active = well fitted curve in the direction sought with a large enough effect; inconclusive = small, poorly fitted or top-dose-only effect, or another doubt; inactive = no such curve, though single readings can be large; an effect the other way counts as inactive or inconclusive.

O=C(Nc1cccc(-c2cn3ccccc3n2)c1)c1cc2ccccc2oc1=O	WRN inhibitor inconclusive, Pol beta inh-1 3.98µM, POLH inh inconclusive, FEN1 inhibitor inconclusive, Pol iota inh inconclusive | Pol beta inh-2 5.62 | Klenow counter inactive | HIV RT counter inactive | Pol iota confirm inconclusive
CCOc1ccc(S(=O)(=O)NCC(c2ccco2)S(=O)(=O)c2ccc(F)cc2)cc1 (configuration not stated)	none (no result: WRN inhibitor)
Cc1cc(SCC(=O)c2ccc(O)c(O)c2)nc2ccccc12	WRN inhibitor inconclusive, Pol kappa inh 50.1µM, Pol beta inh-1 14.1µM, POLH inh 11.2µM, Pol iota inh 39.8µM | Pol beta inh-2 11.2 | Klenow counter inactive | HIV RT counter inconclusive
O=C(c1cc(C(F)(F)F)cc(C(F)(F)F)c1)N1CCC[C@@]2(CCN(Cc3ccncc3)C2)C1	none (no result: WRN inhibitor, Pol beta inh-1, POLH inh, FEN1 inhibitor, Pol iota inh)
CC(=O)Nc1cc(-c2ccc(CO)cc2)cn2c(-c3ccc(F)c(Cl)c3)cnc12	none (no result: Pol kappa inh, Pol beta inh-1, POLH inh, FEN1 inhibitor, Pol iota inh)
O=C(N/N=C/c1ccco1)c1ccc(N2CCCC2=O)cc1	Pol beta inh-1 inconclusive, POLH inh inconclusive, Pol iota inh inconclusive
CCOC(=O)c1cc(-c2ccc(N3CCOCC3)cc2)nn1-c1ccccc1C(=O)O	WRN inhibitor inconclusive, Pol beta inh-1 12.6µM, POLH inh inconclusive, Pol iota inh inconclusive | Pol beta inh-2 20 | Klenow counter inactive | HIV RT counter inactive | Pol iota confirm inconclusive
CCOC(=O)C1=C(C)OC(=Cc2ccccc2)C1=O	none (no result: Pol kappa inh, Pol beta inh-1, FEN1 inhibitor, Pol iota inh)
COc1ccc2cc3cc(C(=O)Nc4ccc5c(c4)OCCO5)oc3nc2c1	Pol beta inh-1 12.6µM, POLH inh 11.2µM, Pol iota inh inconclusive | Pol beta inh-2 inconclusive | Klenow counter inactive | HIV RT counter inactive
Nc1c(C(=O)NC2CC2)sc2nc3c(c(-c4ccco4)c12)CC/C3=C/c1ccco1	WRN inhibitor 50.1µM, Pol kappa inh 0.708µM, Pol beta inh-1 0.631µM, POLH inh 0.708µM, FEN1 inhibitor 5.62µM, Pol iota inh inconclusive | Pol beta inh-2 28.2 | Klenow counter inactive | HIV RT counter inconclusive | POLB inh gel 100.0
CC(C)C[C@H]1CN(CCCC[C@H]2CNC(=O)C(=O)N2Cc2ccccc2)C(=O)C(=O)N1Cc1ccccc1	none (no result: Pol kappa inh, Pol beta inh-1, POLH inh, FEN1 inhibitor, Pol iota inh)
O=C(Nc1cccc(S(=O)(=O)NC2=NCCCCC2)c1)c1cc(-c2ccco2)nc2ccccc12	WRN inhibitor inconclusive, Pol kappa inh 79.4µM, Pol beta inh-1 7.94µM, POLH inh inconclusive, Pol iota inh 14.1µM | Pol beta inh-2 11.2 | Klenow counter inactive | HIV RT counter inactive
Cn1cccc1-c1nc2ccc(NC(=O)c3ccco3)cc2[nH]1	none
Cc1cc2[nH]c(=O)c(=O)[nH]c2cc1S(=O)(=O)N1CCN(c2cccc(C)c2C)CC1	WRN inhibitor inconclusive, Pol kappa inh inconclusive, Pol beta inh-1 11.2µM, POLH inh inconclusive, Pol iota inh inconclusive | Pol beta inh-2 28.2 | Klenow counter inactive | HIV RT counter inactive | POLB inh gel 73.2
Cn1c(SCC(=O)Nc2ccc3nc(SCC(=O)N4CCCC4)sc3c2)nnc1-c1ccc(N)cc1	WRN inhibitor inconclusive, Pol kappa inh 50.1µM, Pol beta inh-1 7.94µM, POLH inh inconclusive, Pol iota inh 5.62µM | Pol beta inh-2 7.08 | Klenow counter inactive | HIV RT counter inactive
C[C@H]1CN([C@@H](C)CO)C(=O)CCCn2cc(nn2)CO[C@@H]1CN(C)C(=O)c1ccncc1	none (no result: Pol kappa inh, Pol beta inh-1, FEN1 inhibitor, Pol iota inh)
COc1cc(/C=C(/C#N)c2nc3ccccc3[nH]2)ccc1Oc1ncccc1[N+](=O)[O-]	WRN inhibitor inconclusive, Pol beta inh-1 12.6µM, POLH inh inconclusive, Pol iota inh inconclusive | Pol beta inh-2 12.6 | Klenow counter inactive | HIV RT counter inactive | Pol iota confirm inconclusive
CN(C)CCCNc1cc(N2CCN(C)CC2)ncn1	none (no result: WRN inhibitor, Pol beta inh-1, POLH inh)
O=C(O)c1ccc(N/N=C/c2cc3c(cc2[N+](=O)[O-])OCO3)cc1	POLH inh inconclusive, FEN1 inhibitor inconclusive
O=C(O)c1ccc(-c2ccc(-c3ccccc3)cc2)s1	Pol beta inh-1 15.8µM (no result: WRN inhibitor, Pol kappa inh, POLH inh, FEN1 inhibitor, Pol iota inh) | Pol beta inh-2 20 | Klenow counter inactive | HIV RT counter inactive
COc1ccc2c(c1)C(=O)C1(CC2)OC1c1cccnc1 (configuration not stated)	none (no result: Pol kappa inh, Pol beta inh-1, FEN1 inhibitor, Pol iota inh)
CNc1ccc(Br)cc(C(=O)/C=C/c2cc(OC)ccc2OC)c1=O	Pol kappa inh inconclusive, Pol beta inh-1 12.6µM, POLH inh 14.1µM, FEN1 inhibitor inconclusive, Pol iota inh inconclusive | Pol beta inh-2 28.2 | Klenow counter inactive | HIV RT counter inactive | POLB inh gel 43.4
c1cncc(-c2nn3c(Cn4nnc5ccccc54)nnc3s2)c1	none
CC(C)(C)n1ncc2c(=O)n(Cc3cccc(C(F)(F)F)c3Cl)cnc21	none (no result: WRN inhibitor, Pol beta inh-1, POLH inh)
N=C1C(c2nc3ccccc3s2)=C(O)CN1NC(=O)c1c[nH]c2ccccc12	Pol beta inh-1 12.6µM, Pol iota inh inconclusive | Pol beta inh-2 25.1 | Klenow counter inactive | HIV RT counter inactive | POLB inh gel 52.2
O=C(Nc1nc(-c2cc3ccccc3oc2=O)cs1)c1ccco1	Pol beta inh-1 8.91µM, POLH inh inconclusive | Pol beta inh-2 20 | Klenow counter inactive | HIV RT counter inactive | POLB inh gel 40.9 | Pol iota confirm inconclusive
O=C(C[n+]1cc(Br)cc2ccccc21)c1ccccc1	none
COc1ccc2c(CNC3CCCCCC3)c(C(=O)O)n(Cc3ccccc3F)c2c1	none (no result: WRN inhibitor)
O=C(/C=C/c1ccccc1Cl)Nc1ccc2c(c1)C(=O)NC2=O	WRN inhibitor inconclusive, Pol kappa inh inconclusive, Pol beta inh-1 8.91µM, POLH inh inconclusive, Pol iota inh inconclusive | Pol beta inh-2 14.1 | Klenow counter inactive | HIV RT counter inactive | Pol iota confirm inconclusive
